Bioassay records as filed in PubChem BioAssay.
HPGD inh: blocks human HPGD enzyme activity | P15428 | purified HPGD, NADH fluorescence kinetic, PGE2 substrate | Potency, µM, usual class: inhibitors | 4.3% of 150,000 active; active means well fitted inhibition curve with a large enough effect, not every such curve was filed as active; inconclusive means small, poorly fitted or top-dose-only effect, or another doubt; inactive means no such curve, though single readings can be large or run the other way
Target sequence (P15428 whole entry, looked up): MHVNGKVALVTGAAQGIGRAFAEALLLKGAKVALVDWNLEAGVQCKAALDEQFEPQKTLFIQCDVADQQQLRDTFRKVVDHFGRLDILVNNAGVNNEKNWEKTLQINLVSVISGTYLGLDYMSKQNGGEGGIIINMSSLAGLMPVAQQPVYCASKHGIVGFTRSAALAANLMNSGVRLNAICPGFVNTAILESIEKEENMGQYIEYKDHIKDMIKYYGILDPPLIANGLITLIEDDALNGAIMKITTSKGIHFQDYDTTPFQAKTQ
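NADH formation kinetics: reaction with 30 uM PGE2 and 1 mM NAD+ (final), 20 nM enzyme, Tris-HCl pH 8 with Tween 20, after 15 min compound preincubation at room temperature. Fluorescence change, last versus first of five reads.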
HTT aggregate: inhibitors of mutant huntingtin aggregate formation in PC12 cells; PC12 HttQ103-GFP aggregates, Acumen cytometry, 40 h; Potency, µM (series often up to 46.1 µM), hits mostly inhibitors; 1.1% of 220,000 active; further: nearly all actives have a fitted effect of over 60% in size
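Aggregate formation scored by laser-scanning cytometer (488 excitation, 500–530 emission) in lysed PC12 cells expressing Q103-GFP after 100 nM tebufenozide induction; library tested in dose series, with ATPLite reagent added in the multiplex.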
IMPase cell inh: cell-permeable inhibitors of inositol monophosphatase (IMPase) | P97697 | CHO-M1 cells, IP1 accumulation, HTRF TR-FRET ratio | inhibition (IP1 accumulation), % at 46.1 µM | 120,000 tested, under 10 active | AID 901; active means well fitted curve in the direction sought with a large enough effect in the signal ratio, not every such curve was filed as active; inconclusive means small, poorly fitted or top-dose-only effect, or a change in a side signal; inactive means no such curve, though single readings can be large or run the other way; the % refers to the signal ratio;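 further: cells stimulated with carbachol in lithium chloride buffer; higher means more IMPase inhibition seen as more IP1 and lower FRET ratio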
Target sequence (P97697 whole entry, looked up): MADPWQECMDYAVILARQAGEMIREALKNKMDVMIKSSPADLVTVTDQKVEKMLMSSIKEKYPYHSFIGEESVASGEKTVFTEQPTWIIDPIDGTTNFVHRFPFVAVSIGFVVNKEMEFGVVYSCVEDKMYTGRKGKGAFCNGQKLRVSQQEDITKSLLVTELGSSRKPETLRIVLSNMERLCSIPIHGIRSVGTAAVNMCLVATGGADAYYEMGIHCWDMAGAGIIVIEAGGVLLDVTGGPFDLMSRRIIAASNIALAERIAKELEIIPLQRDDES
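In this qHTS, compounds (final up to 46 uM) act on CHO-M1 cells that are then activated through the M1 receptor with carbachol, in pH 7.4 buffer containing 50 mM LiCl, for 30 min. IP1 accumulation is quantified by the IP-One immunoassay.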
IMPase Li cell: IMPase inhibition in cells with lithium potentiation; CHO-M1 cells, IP1 TR-FRET (IP-One), carbachol + lithium; Potency, µM (doses to about 59.4 µM), usual class: inhibitors; 0.35% of 210,000 active; AID 1457;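 further: IP1 builds up when IMPase is blocked and the TR-FRET signal falls; nearly all actives have a fitted effect of over 50% in size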
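IP1 accumulation measured by competitive TR-FRET in lysed CHO-M1 cells after 30 min compound exposure at 37C, with a small lithium addition to potentiate weak responses. Hill-equation AC50 from ratio and donor-channel data.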
HTT ATP protect: cytoprotection in Huntington HTT-Q103 PC12 cell model | 0.14% of 230,000 active | PC12 HTT-Q103 induced, cytoprotection, ATP luminescence, 40 h | Potency, µM (highest dose often 56.4 µM), most hits filed as activators; further: nearly all actives have a fitted effect of over 45% in size
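Stable PC12 Q103-GFP cells in serum-supplemented, phenol red-free DMEM; induction by tebufenozide at 100 nM final; compound dose series; cell viability quantified luminescently from ATP.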
ALDH1A1 block: inhibitors of human aldehyde dehydrogenase 1A1 | P00352 | Purified ALDH1A1, NADH fluorescence, propionaldehyde substrate | Potency, µM (top dose mostly 75.3 µM), most hits filed as inhibitors | 7.3% of 220,000 active | AID 1030; active means well fitted inhibition curve with a large enough effect, not every such curve was filed as active; inconclusive means small, poorly fitted or top-dose-only effect, or another doubt; inactive means no such curve, though single readings can be large or run the other way
Hits are given with their value; n = inactive; u = inconclusive; x = not tested or not shown; [ ] = another dose, or the depositor's remark. In the library only some 9.4% were active in any assay of this set; here they are far more common. Unless noted, the call rests on the fitted dose curve; in most records, active means well fitted curve in the direction sought with a large enough effect; inconclusive means small, poorly fitted or top-dose-only effect, or another doubt; inactive means no such curve, though single readings can be large; an effect the other way counts as inactive or inconclusive.

SMILES	HPGD inh	HTT aggregate	IMPase cell inh	IMPase Li cell	HTT ATP protect	ALDH1A1 block
Cc1cc(C(=O)C(=O)O)c(C)n1-c1ccc(Cl)cc1	x	n	x	n	n[10 µM]	n
COc1ccc(C(=O)c2ccccc2)cc1	x	n	x	n	n	n
COc1ccc(NC(=O)N(CCC(C)C)C(C)c2ccccn2)c(OC)c1 (configuration not stated)	n	n	n	n	n	14µM
COC(=O)C1=C(C)N(Cc2ccccc2)C2=C3C(=O)OCCC3[C@@](O)(C(=O)OC)C(=O)N2C1c1ccccc1 (some centres not stated)	x	x	x	x	n[10 µM]	n[13.5 µM]
Cc1cc(C)c2ccc(N)nc2c1O	n	8.91µM	n	n	n[1.9 µM]	n
CC(C)CC(=O)N1CCN(Cc2cccc(F)c2)CC1	n	n	n	n	n	n
CCC12CSc3nc(Cl)ccc3N1C(=O)C(=O)N2C (configuration not stated)	x	n[9.22 µM]	x	x	n[10 µM]	x
O=C(NNC(=S)Nc1cccc(C(F)(F)F)c1)c1ccccc1Cl	n	u	x	n	n[10 µM]	8.9µM
Cc1ccc(-c2n[nH]c(=S)n2/N=C/c2ccc(C)s2)cc1	3.98µM	n	n	n	n	n
Cc1ccc(NC(=O)Cc2nnc(SCC(=O)Nc3ccccc3)n2C)cc1	n	0.178µM	x	n	x	n
O=C(c1nn2c(C(F)(F)F)cc(-c3cccs3)nc2c1Br)N1CCCc2ccccc21	n	u	x	n	n[10 µM]	n
COc1ccc(OC)c(C2C=C(C34CC5CC(CC(C5)C3)C4)NC(=S)N2)c1 (configuration not stated)	n	u	x	n	n[10 µM]	2.5µM
CN(C)S(=O)(=O)N(CC(=O)NCCSCc1cccc(Cl)c1)c1ccccc1	x	x	n	x	x	x
Cc1ccc(OCC(=O)OC2=C(C(=O)c3ccccc3)N(C)S(=O)(=O)c3ccccc32)cc1	x	x	n	x	x	x
Cc1cc(C)c(S(=O)(=O)/N=C2/C=C(SCC(=O)O)C(=O)c3ccccc32)cc1C	x	12.6µM	x	n	n	7.08µM
Cn1c(=O)c2c(nc(Br)n2CC(=O)C23CC4CC(CC(C4)C2)C3)n(C)c1=O	n	n	n	n	n[0.074 µM]	11µM
Cn1c(=O)cc(SCC(=O)NCC2CCCO2)c2ccccc21 (configuration not stated)	x	n	n	x	n	13µM
Cc1ccc(NC(=S)/C(=C(\[O-])c2ccc(F)cc2)[n+]2ccccc2)cc1	x	n	x	n	n	10µM
Cc1cc(Cl)c(S(=O)(=O)N/N=C/c2ccc3c(c2)OCO3)c(Cl)c1	n	n	n	n	n	11.2µM
COc1cc(C(=S)N2CCCC2)ccc1OS(=O)(=O)c1ccc(NC(C)=O)cc1	x	n	x	n	n[10 µM]	u
COc1ccc(-c2nnc(SCC(=O)Nc3c(C)cccc3C)nc2-c2ccc(OC)cc2)cc1	x	x	n	x	x	x
C[C@@H]1CC2(OC[C@]3(C)O[C@H]23)O[C@H]2C[C@@]3(C)[C@@H]4CC[C@H]5C(C)(C)C(O[C@@H]6OC[C@@H](O)[C@H](O)[C@H]6O)CC[C@@]56C[C@@]46CC[C@]3(C)[C@@H]12 (some centres not stated)	n	x	x	n	n	n
O=C(Cc1c(F)cccc1Cl)NCC1CCCO1 (configuration not stated)	n	n	n	n	n	n
Cc1cc(C(=O)N/N=C/C=C/c2ccccc2[N+](=O)[O-])c(C)o1	x	n	x	n	n	5.62µM
O=C(NC1CCCC1)c1nc2c(nnn2Cc2cccc(Cl)c2)c(=O)[nH]1	2.51µM	n	n	n	n	n
SMILES	HPGD inh	HTT aggregate	IMPase cell inh	IMPase Li cell	HTT ATP protect	ALDH1A1 block
Cc1ccc(CSc2nnc(CC(=O)Nc3ccc(C)cc3)n2C)cc1	n	n	n	n	n	n
COCc1[nH]nc2c1C1(C(=O)Nc3ccc(F)cc31)C(C#N)=C(N)O2 (configuration not stated)	n	n	n	n	n[0.074 µM]	n
CCOC(=O)C1CCCN(C(=O)c2ccc3c(c2)OCO3)C1 (configuration not stated)	10µM	n	n	n	n[10 µM]	u
CCc1cc2c3c(c1)C(C)CC(C)(C)N3C(=O)C2=O (configuration not stated)	n	u	x	n	n[10 µM]	0.316µM
C=C1C[C@@]23C[C@]1(O)CC[C@@H]2[C@]12C=C[C@@H](O)[C@@](C)(C(=O)O1)[C@@H]2[C@@H]3C(=O)O	x	x	x	x	n	x
COc1ccc2c(c1)O[C@@H](c1ccc3c(c1)OCO3)[C@H](OC(=O)NS(=O)(=O)c1ccc(C)cc1)C2=O	n	x	x	n	n	n
COc1ccc(Oc2ncc3nc(C)c(=O)n(Cc4cccc(OC)c4)c3n2)cc1	x	x	x	n	n	u
CCCCCCCC(=O)OCCOC(=O)CCCCCCC	n	x	x	n	x	n
Cc1cc(C)n(-c2nc3cc(Cl)ccc3nc2Nc2ccc(CC(=O)O)cc2)n1	x	x	n	x	x	x
CC(C)(C)c1cc(C(=O)O)n(Cc2ccc(Cl)cc2Cl)n1	x	n[9.22 µM]	x	x	n[10 µM]	x
NC(=S)Nc1cc(Cl)cc(Cl)c1	x	n[9.22 µM]	x	x	n[10 µM]	x
Cc1ccc2[nH]c(=O)c(CN(Cc3cccs3)Cc3nnnn3Cc3ccccc3)cc2c1	u	n[9.22 µM]	n	n	n	14µM
Cc1cccc(Sc2c([N+](=O)[O-])ncn2C)c1	5.01µM	n	n	7.94µM	n	n
Cc1ccccc1-c1nsc(SCC(=O)NCc2ccc3c(c2)OCO3)n1	n	n	n	n	n[10 µM]	22µM
COCCCn1c(SCC(=O)Nc2sc3c(c2C#N)CCCC3)nnc1-c1ccncc1	u	n	n	n	n[10 µM]	20µM
CCCOc1ccc(C(=O)NCc2ccco2)cc1	u	n	n	n	n	n
Cc1cc([N+](=O)[O-])ccc1NCc1ccccc1[N+](=O)[O-]	x	n[9.22 µM]	x	n	n[10 µM]	17.8µM
CN(C)c1ccc(N=Cc2nc(-c3ccccc3)oc2OC(=O)c2cccc(Br)c2)cc1	u	n	x	n	n[10 µM]	u
CCCCN(CCCC)S(=O)(=O)c1ccc(NC(=O)c2c(-c3ccccc3)noc2C)cc1	x	x	n	x	x	x
COc1cc(C(C[N+](=O)[O-])c2c(-c3ccccc3)cc3ccccn23)cc(OC)c1OC (configuration not stated)	u	u	n	n	n	3.5µM
CC1=CC(C)(C)Nc2ccc(CSc3ccccc3)cc21	u	x	x	n	n[10 µM]	u
O=C(NNc1ccc([N+](=O)[O-])cc1[N+](=O)[O-])C1C2CCCCC21 (configuration not stated)	n	n	x	n	x	n
COc1ccc(CCC(C)Nc2cccc(F)c2)cc1 (configuration not stated)	n	n	n	n	n	10µM
CCCCCCn1c(C(C)NC(=O)c2ccco2)nc2ccccc21 (configuration not stated)	n	n	n	n	n[0.074 µM]	5µM
